{"source": "PubChem BioAssay (NCATS)", "note": "Results filed as inconclusive are left out. Calls of active or inactive are those of the source. The call rests on the fitted dose curve; in most records, active means well fitted cell-killing curve with a large enough effect; inconclusive means small, poorly fitted or top-dose-only effect, or effect the other way; inactive means no such curve, though single readings can be large or run the other way. Potency means the concentration at half of the fitted maximal effect."}
{"experiment": "Quantitative High-Throughput drug screen in 47 multiple myeloma cell lines against the NCATS MIPE library collection: U266_ATCC cell viability assay (AID 1919864); further: nearly all actives have a fitted effect of over 35% in size", "conditions": "U266 myeloma viability, CellTiter-Glo ATP luminescence, 48 h; series mostly up to 45.8 µM; viability (% of DMSO control): at the top concentration", "description": "PI: Beverly A. Mock Ph.D.\nLaboratory of Cancer Biology and Genetics,\nCenter for Cancer Research, National Cancer Institute,\nNational Institute of Health, Bethesda, Maryland\nDrug resistance and disease progression are common in multiple myeloma (MM) patients, underscoring the need for new therapeutic combinations. […] We hypothesized that effective combinations would reduce MYC expression and enhance p16 activity. […] These preclinical data identify potentially useful drug combinations for evaluation in drug-resistant MM and reveal potential mechanisms of combined drug sensitivity.\nDescribed herein is the primary MIPE qHTS used to cherrypick compounds. Validated compounds were then further tested for potential synergistic activiy.\n[1] Peat TJ, Gaikwad SM, Dubois W, Gyabaah-Kessie N, Zhang S, Gorjifard S, Phyo Z, Andres M, Hughitt VK, Simpson RM, Miller MA, Girvin AT, Taylor A, Williams D, D'Antonio N, Zhang Y, Rajagopalan A, Flietner E, Wilson K, Zhang X, Shinn P, Klumpp-Thomas C, McKnight C, Itkin Z, Chen L, Kazandijian D, Zhang J, Michalowski AM, Simmons JK, Keats J, Thomas CJ, Mock BA. Drug combinations identified by high-throughput screening promote cell cycle transition and upregulate Smad pathways in myeloma. Cancer Lett. 2023 Aug 1;568:216284. doi: 10.1016/j.canlet.2023.216284. Epub 2023 Jun 24. PMID: 37356470; PMCID: PMC10408729.\nSEQUENCE No. (e.g., 1, 2, 3, etc.); […] (e.g., Cells, Incubation, Reagent, etc.); VALUE and DESCRIPTION.\n1; Cells; 5 uL; white, solid bottom 1536-well Greiner assay plate.\n2; Compounds; 23 nL; Kalypsis pin tool (Wako USA) equipped with a 1536-well pin head to transfer to the assay plates.\n3; Incubation; 48 hours; 37C incubation.\n4; Reagent;5uL; CellTiter Glo (Promega).\n5; Detector; 425V; Luminescence; Viewlux PerkinElmer.\nNOTES (numbers refer to Sequence numbers above)\n1. The cell-based screening methods employed in this study were like those previously published. Briefly, the corresponding myeloma cell lines were screened in 1,536-well plates with 500 cells, 5-uL per well for inhibition of cell viability (assessed by measuring ATP levels with CellTiterGlo).\n2. NCATS MIPE 4.0 library of approved and investigational drugs were added using the Kalypsis pin tool. Wells treated with DMSO only for 100% viability and media only for 0% viability were used as controls.\n3. The assay plates were covered and incubated for 48 hours in a 37C, 5% CO2 incubator with controlled humidity.\n4. After 48 hours, CellTilter-GloTM luminescent substrate mix (Promega) reagent was added to the assay plate and plates we incubated for 5 min at room temperature.\n5. Signal was measured as median relative luminescence units on a ViewLux (PerkinElmer) multiplate reader.\n[1] Heske CM, Davis MI, Baumgart JT, Wilson K, Gormally MV, Chen L, Zhang X, Ceribelli M, Duveau DY, Guha R, Ferrer M, Arnaldez FI, Ji J, Tran HL, Zhang Y, Mendoza A, Helman LJ, Thomas CJ. Matrix Screen Identifies Synergistic Combination of PARP Inhibitors and Nicotinamide Phosphoribosyltransferase (NAMPT) Inhibitors in Ewing Sarcoma. Clin Cancer Res. 2017 Dec 1;23(23):7301-7311. doi: 10.1158/1078-0432.CCR-17-1121. Epub 2017 Sep 12. PMID: 28899971; PMCID: PMC6636827."}
{"smiles": "Nc1ccccc1NC(=O)c1ccc(CNC(=O)OCc2cccnc2)cc1", "Potency": "5.9 µM (active)"}
{"smiles": "CCOC(=O)C1=C(C)NC2=C(C(=O)CC(C)(C)C2)C1c1ccc(-c2ccccc2)cc1", "note": "(stereo not given)", "Potency": "26.4 µM (active)"}
{"smiles": "CC[C@H]1CN2CCc3cc(OC)c(OC)cc3[C@H]2C[C@@H]1C[C@@H]1NCCc2cc(OC)c(OC)cc21", "Potency": "0.0935 µM (active)"}
{"smiles": "O=C(O)CCCc1c[nH]c2ccccc12", "viability (% of DMSO control)": "108% (inactive)"}
{"smiles": "CCN1CCN(Cc2ccc(-c3cc4c(N[C@H](C)c5ccccc5)ncnc4[nH]3)cc2)CC1", "Potency": "0.166 µM (active)"}
{"smiles": "CC=C1NC(=O)[C@H]2CSSCCC=C[C@H](CC(=O)N[C@H](C(C)C)C(=O)N2)OC(=O)[C@H](C(C)C)NC1=O", "Potency": "0.0372 µM (active)"}
{"smiles": "NCC(=O)Nc1ccc(-n2nc(C(F)(F)F)cc2-c2ccc3c(ccc4ccccc43)c2)cc1", "Potency": "20.9 µM (active)"}
{"smiles": "CN(C)Cc1c(C(=O)NCCOc2ccc(C(=O)NO)cc2)oc2ccccc12", "Potency": "1.18 µM (active)"}
{"smiles": "c1ccc2c(CCNc3ccc(Nc4ccncc4)cc3)c[nH]c2c1", "Potency": "20.9 µM (active)"}
{"smiles": "COc1cc2c(cc1-c1c(C)noc1C)ncc1[nH]c(=O)n([C@H](C)c3ccccn3)c12", "Potency": "18.7 µM (active)"}
{"smiles": "COc1cccc2nc(-c3cccs3)nc(NN3C(=O)C=C(C)C3=O)c12", "Potency": "0.118 µM (active)"}
{"smiles": "C[C@@]12O[C@@H](C[C@]1(O)CO)n1c3ccccc3c3c4c(c5c6ccccc6n2c5c31)CNC4=O", "Potency": "2.09 µM (active)"}
{"smiles": "CC(C)=CCCC(C)=CCCC(C)=CCSc1ccccc1C(=O)O", "Potency": "0.372 µM (active)"}
{"smiles": "Cn1cc(-c2[nH]c3cc(NC(=O)[C@H](N)C4CCCCC4)cc4c3c2C=NNC4=O)cn1", "Potency": "18.7 µM (active)"}
{"smiles": "CC(C)CC(=O)Nc1n[nH]c2c1CN(C(=O)C1CCN(C)CC1)C2(C)C", "Potency": "1.87 µM (active)"}
{"smiles": "Cn1cc(-c2ccncc2)c(-c2ccc(OCc3ccc4ccccc4n3)cc2)n1", "Potency": "18.7 µM (active)"}
{"smiles": "Cc1cc(CN2CCN(c3c(Br)cnc4nc(-c5ccc(N6CCN(C)CC6)cc5)[nH]c34)CC2)no1", "Potency": "16.6 µM (active)"}
{"smiles": "CC1(C)OC2=C(C(=O)c3ccccc3C2=O)[C@H](NCc2ccccc2)[C@H]1O", "Potency": "2.64 µM (active)"}
{"smiles": "CC[C@H](CO)Nc1nc(NCc2ccccc2)c2ncn(C(C)C)c2n1", "Potency": "23.5 µM (active)"}
{"smiles": "O=C(O)C1(Cc2cccc(Nc3nccs3)n2)CCC(Oc2cccc(Cl)c2F)CC1", "note": "(stereo not given)", "viability (% of DMSO control)": "151% (inactive)"}
{"smiles": "CN(C)CC=CC(=O)Nc1cc2c(Nc3ccc(F)c(Cl)c3)ncnc2cc1O[C@H]1CCOC1", "Potency": "20.9 µM (active)"}
{"smiles": "O=C(O)Cn1nnc(-c2cc(N3CCC(Oc4cc(F)ccc4Br)CC3)no2)n1", "viability (% of DMSO control)": "138% (inactive)"}
{"smiles": "COC(=O)[C@]12CCC(C)(C)C[C@@H]1[C@@H]1C(=O)C=C3[C@@]4(C)C=C(C#N)C(=O)C(C)(C)[C@@H]4CC[C@@]3(C)[C@]1(C)CC2", "Potency": "0.264 µM (active)"}
{"smiles": "CC1COC2(CCN(c3nc(=O)c4cc(C(F)(F)F)cc([N+](=O)[O-])c4s3)CC2)O1", "note": "(stereo not given)", "viability (% of DMSO control)": "124% (inactive)"}
{"smiles": "Cc1[nH]c2ccccc2c1CCNCc1ccc(C=CC(=O)NO)cc1", "Potency": "0.132 µM (active)"}
{"smiles": "Cc1cc(Nc2ncnc3ccc(-c4ccc(CNCCS(C)(=O)=O)o4)cc23)ccc1Oc1ccn2ncnc2c1", "Potency": "18.7 µM (active)"}
{"smiles": "Nc1ccc(S(=O)(=O)Nc2ncccn2)cc1", "viability (% of DMSO control)": "120% (inactive)"}
{"smiles": "Cc1cccc(C=NNc2cc(N3CCOCC3)nc(OCCc3ccccn3)n2)c1", "Potency": "6.62 µM (active)"}
{"smiles": "Nc1ncnc2c1c(-c1cnc3[nH]ccc3c1)nn2C1CCCC1", "Potency": "14.8 µM (active)"}
{"smiles": "NC(=O)c1c(OCc2c(F)cc(Br)cc2F)nsc1NC(=O)NCCCCN1CCCC1", "Potency": "29.6 µM (active)"}
{"smiles": "Nc1nccc(Oc2ccc(NC(=O)c3c[nH]cc(-c4ccc(F)cc4)c3=O)cc2F)c1Cl", "Potency": "20.9 µM (active)"}
{"smiles": "COc1cc(=C2C=c3ccccc3=N2)[nH]c1=Cc1[nH]c(C)cc1C", "Potency": "5.26 µM (active)"}
{"smiles": "O=C(c1cncc(Br)c1)N1CCC(N2CCCC2)CC1", "viability (% of DMSO control)": "122% (inactive)"}
{"smiles": "COc1cc2ncn(-c3cc(OCc4ccccc4C(F)(F)F)c(C(N)=O)s3)c2cc1OC", "Potency": "18.7 µM (active)"}
{"smiles": "Cn1cncc1[C@@](N)(c1ccc(Cl)cc1)c1ccc2c(c1)c(-c1cccc(Cl)c1)cc(=O)n2C", "Potency": "23.5 µM (active)"}
{"smiles": "Cc1cc(Nc2cc(N3CCN(C)CC3)nc(Sc3ccc(NC(=O)C4CC4)cc3)n2)n[nH]1", "Potency": "16.6 µM (active)"}
{"smiles": "COC(=O)C1=C(C)NC(C)=C(C(=O)OCCN2CCN(C(c3ccccc3)c3ccccc3)CC2)C1c1cccc([N+](=O)[O-])c1", "note": "(stereo not given)", "viability (% of DMSO control)": "127% (inactive)"}
{"smiles": "COCCOc1ccc2c(c1)ncn2-c1ccc2cccc(N3CCC(N)CC3)c2n1", "Potency": "8.33 µM (active)"}
{"smiles": "Cc1cn2c(-c3cn[nH]c3)cnc2c(Nc2ccc(C(=O)N3CCNCC3)cc2F)n1", "Potency": "13.2 µM (active)"}
{"smiles": "CN(C)CCCN=c1c2ccccc2n(C)c2[nH]c(=O)n(C)c(=O)c12", "Potency": "8.33 µM (active)"}
